Data: PubChem BioAssay AID652257 (The Scripps Research Institute Molecular Screening Center, 2013)
In all, about 370,000 compounds went through this assay and about 4,800 (1.3%) were called active. This is one part of a sample in which actives are shown more often than they occur. A number with no mark means an inactive call.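 How the source made its calls: active means inhibition above about 21% made by adding two undisclosed values (limit read from the data); inactive means the rest.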

The molecules below were run against Protein arginine N-methyltransferase 1 (Homo sapiens) (UniProt Q99873) (assay: PRMT1 methyltransferase inhibitors, primary screen, biochemical, fluorescence polarization (AID 652257)). Conditions: recombinant PRMT1, activity-based probe fluorescence polarization; at 2.79 µM; active compounds read high.
Chain of Protein arginine N-methyltransferase 1 (Homo sapiens) (Q99873 whole entry, looked up): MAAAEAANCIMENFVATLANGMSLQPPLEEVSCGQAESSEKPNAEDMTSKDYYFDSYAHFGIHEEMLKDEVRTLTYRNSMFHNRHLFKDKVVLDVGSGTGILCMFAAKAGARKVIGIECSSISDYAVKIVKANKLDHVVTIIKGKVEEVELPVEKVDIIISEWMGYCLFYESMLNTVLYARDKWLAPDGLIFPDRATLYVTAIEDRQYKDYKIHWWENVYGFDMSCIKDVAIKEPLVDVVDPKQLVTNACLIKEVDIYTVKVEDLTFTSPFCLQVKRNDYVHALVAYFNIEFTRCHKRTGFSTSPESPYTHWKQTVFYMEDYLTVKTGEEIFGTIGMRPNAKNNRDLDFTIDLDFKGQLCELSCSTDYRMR
`Cc1nnc(SC(C(=O)Nc2cc(Cl)cc(Cl)c2)c2ccccc2)[nH]c1=O` (stereo unspecified) was tested, and the inhibition was 11.5%. `CC1CCN(C(=O)c2ncn3c2C(=O)N[C@@H](C)C3)CC1` was tested, and the inhibition was -0.43%. Work on `O=C(OCc1cn([C@@H]2C[C@H](c3ccc(Cl)cc3)N(Cc3cccs3)C[C@H]2O)nn1)c1ccccc1` yielded an inhibition of 6.65%. With `O=C(NCCCn1ccnc1)/C(=C\c1ccccc1F)NC(=O)c1ccccc1` the inhibition was -3.1%. Molecule `Cc1sc2nc(CSCC(=O)Nc3c(Cl)cccc3Cl)[nH]c(=O)c2c1C` has an inhibition of 13.1%. `COC(=O)C1=C(C)NC(=S)NC1c1ccc(OC)cc1` (stereo unspecified) gave an inhibition of -3.18%. With `Cc1ccc2nc(N3C(=O)C(O)=C(C(=O)c4ccco4)C3c3cccc(O)c3)sc2c1` (stereo unspecified) the inhibition was 24% (active). `COc1ccc(-c2nn(C)c(=O)c3ccccc23)cc1NC(=O)COc1ccccc1` showed an inhibition of 3.05%. In the case of `Nc1nc(NC(=O)/C=C/c2ccc(F)cc2)nn1-c1ccccc1`, the inhibition is reported as -3.14%. Work on `Cc1ccc(NC(=O)C(CC(=O)O)C2CCCO2)c(C)c1` (stereo unspecified) yielded an inhibition of 2.66%. With `CCCOc1ccc(C(=O)C(CCC(CNCC)C(=O)c2ccc(OCCC)cc2)CNCC)cc1` (stereo unspecified) the inhibition was -1.8%. With `COc1ccc(CSc2nnc(SCC(=O)Nc3ccccc3C(F)(F)F)s2)cc1` the inhibition was -1.07%. For `O=S(=O)(c1ccc(Sc2nnc3ccccn23)nc1)N1CCOCC1`, the inhibition was 65.8% (active). `COc1ccccc1CCNC(=O)C1CCN(c2nc(C)cc(C)n2)CC1` gave an inhibition of 1.67%. `Nc1ccccc1C(=O)NC1CCCCNC1=O` (stereo unspecified) was tested, and the inhibition was -3.31%. Work on `COc1ccc(C2NC(=O)N(C)C(C)=C2[N+](=O)[O-])cc1` (stereo unspecified) yielded an inhibition of -2.65%. In the case of `Cc1ccc(-n2c(SCC(=O)Nc3ccc(S(=O)(=O)Nc4nccs4)cc3)nnc2-c2cccnc2)cc1`, the inhibition is reported as -3.77%. Work on `CCCCCN(C(=O)NC(=O)Nc1ccccc1OC)S(C)(=O)=O` yielded an inhibition of 5.33%. `Cc1ccc(-c2nc(C3CCCN(S(=O)(=O)c4ccc(Br)s4)C3)no2)cc1` (stereo unspecified) gave an inhibition of 3.15%. For `O=C(O)/C=C/C(=O)NNc1ccc([N+](=O)[O-])cc1`, the inhibition was 59% (active). `O=C(COc1ccc(Cl)cc1[N+](=O)[O-])N1CCCCC1` was tested, and the inhibition was -4.9%. `COc1cc(C(=S)NC2CCCCC2)ccc1O` was tested, and the inhibition was 29% (active). For `CCOC(=O)N1C(=O)C[C@](Sc2ccc(C)cc2)(C(=O)OC)[C@H]1c1ccccc1`, the inhibition was 53.6% (active). In the case of `NS(=O)(=O)c1cc(C(=O)OCC(=O)NNC(=O)c2ccccc2)ccc1Cl`, the inhibition is reported as -1.9%. In the case of `O=C(COc1ccc([N+](=O)[O-])cc1Cl)Nc1ccc2[nH]c(=O)[nH]c2c1`, the inhibition is reported as 1.93%. In the case of `CC(=O)N(c1ccc2oc(=O)sc2c1)S(=O)(=O)c1ccc(C)cc1`, the inhibition is reported as 86% (active).
